From PubChem BioAssay
KDM5B inh = inhibitors of human KDM5B histone demethylase | Q9UGL1 | KDM5B demethylase, FDH-coupled NADH fluorescence (FDH is formaldehyde dehydrogenase) | Potency, µM (top dose mostly 57.7 µM), actives largely listed as inhibitors | 220,000 tested, 2.6% active | AID 1347165; active = well fitted inhibition curve with a large enough effect; note: nearly all actives have a fitted effect of over 70% in size
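Inhibition is measured as reduced NADH fluorescence generation from FDH coupling to formaldehyde release. Truncated KDM5BΔAP at 200 nM final acts on H3K4me3 peptide (12.5 µM in substrate mix) in pH 7.5 HEPES buffer with Tween-20, 30 min, room temperature.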
Large screens that a line does not name were inactive. The sample as a whole holds a higher share of hits than the screen did.

COc1cccc(CCC(=O)N2CCC(c3noc(-c4cnccn4)n3)C2)c1 (stereo not given)	none
Cc1cccc2[nH]c(COCC(=O)N3CCc4c(nc[nH]c4=O)C3)nc12	none
O=C(CSc1ccc(Cl)cc1)c1cc2ccccc2oc1=O	none
COC(=O)[C@@H]1Cc2ncn(Cc3ccc(Cl)cc3)c2CN1C(=O)CC(C)(C)CC(=O)O	none
CCc1ccc(C2=CC(c3ccccc3C)n3nnnc3N2)cc1 (stereo not given)	none
Cc1ccc(-c2cnoc2NC(=O)CSc2nc(-c3cccc(Cl)c3)cc(=O)[nH]2)cc1	none
CCC(C)(C(=O)NC1CCCCC1)N(Cc1cccs1)C(=O)CNC(=O)c1ccccc1 (stereo not given)	none
Cc1cccc(-c2ccc3c(c2)C(=O)N2CC[C@H](NC(=O)C4CCCC4)[C@H]2C(=O)N3)c1C	none
COc1cccc(Nc2nc(-c3ccc4c(c3)CCN4S(C)(=O)=O)cs2)c1	none
COCCOc1ccnc(-c2noc([C@@H]3CCCN3Cc3ccc(C(=O)O)cc3)n2)c1	none
O=C(Cn1nc(C(=O)O)c2ccccc2c1=O)Nc1ccc(F)c(Cl)c1	none
CCCCCn1c(COc2ccccc2Cl)n[nH]c1=S	none
COCc1cc(=O)[nH]c(-c2ccccc2OC(F)(F)F)n1	none
CN(C)c1cccc(C(=O)NC2CCN(c3cc(-c4ccccc4)[nH]n3)C2)c1 (stereo not given)	KDM5B inh 25µM
CCc1ccc2c(c1)[C@]1(C(=O)N2)N2CCC[C@H]2[C@@H](C(=O)c2ccc(F)cc2)[C@]12C(=O)Nc1ccccc12	none
COc1ccc([S+](=O)([O-])c2nnn3c2nc(N2CCOCC2)c2ccccc23)cc1	KDM5B inh 79.4µM
O=C(O)c1ccc(CN2Cc3[nH]cnc3C[C@H]2c2nc(-c3cccc([N+](=O)[O-])c3)no2)cc1	none
CC(Sc1nnc(-c2c[nH]c3ccccc23)o1)C(=O)NC(=O)NC1CCCCC1 (stereo not given)	none
Cc1ccccc1OCC(=O)OC1CCN(C)CC1	none
COc1cc(C(=O)N2CCC[C@H]2c2nc(-c3ccccc3Cl)no2)cc(OC)c1OC	none
CN(C)C(=O)c1ccnc2[nH]ccc12	KDM5B inh 126µM
CN(c1cc(=O)c2ccnc(-c3ccccc3Oc3ccccc3)c2o1)C1CCOCC1	none
O=C(O)CCn1cc(C(C(=O)O)N2CCCCC2)c2ccc(Br)cc21 (stereo not given)	none
CCOC(=O)N1CCC(Oc2cnc3c(ccn3-c3cncnc3)c2)CC1	none
Brc1ccc2[nH]c3c(c2c1)CCCC3	none
CN(Cc1nc(-c2cccc(Cl)c2)no1)C1CCOCC1	none
CC1CCN(c2oc(COc3ccc(F)cc3)nc2C#N)CC1	none
CN(C)c1ccc2nnc(-c3cc(C(=O)NCc4ccccc4)ccn3)n2n1	none
Cc1ccc(C(NC(=O)c2ccncc2)c2ccccc2)cc1C (stereo not given)	none
Cc1ccc(-n2cccc2C=O)cc1Cl	none
O=C(O)Cn1ccc2cc(OCC3CCN(C(=O)C4CCCC4)CC3)cnc21	KDM5B inh 35µM
CC1(C)CC(=O)C2=C(C1)OC(N)=C(C#N)C2c1cccc(Oc2ccccc2)c1 (stereo not given)	none
O=C1CCc2cc(C(=O)NCc3ccc4c(c3)OCO4)ccc2N1	none
COc1ccc(CN2CCC3OCCN(Cc4ccccc4)C(=O)C3C2)cn1 (stereo not given)	none
C=CCNC(=O)c1cccnc1N1CC2CC(C1)[C@H]1CCCC(=O)N1C2 (stereo not given in full)	KDM5B inh 25µM
CN(C)CCCNC(=O)c1cc(-c2ccc(-c3ccccc3)cc2)nc2ccccc12	none
O=C(NCCc1cnc[nH]1)c1cc(-c2ccccc2F)cc2c1OCCN2Cc1cccnc1	KDM5B inh 22µM
CC(Sc1ccc2ccccc2n1)C(=O)Nc1sccc1C(N)=O (stereo not given)	none
Nn1nc(-c2ccccc2)nc1-c1ccccc1	none
COc1ccc(NC(=O)O[C@@H]2CO[C@H]3[C@@H]2OC[C@@H]3NC(=O)c2ccc(OC)cc2)cc1	none
CCOC(=O)c1nnn2c1nc(N1CCOCC1)c1ccccc12	none
Cc1ccc2c(CSc3n[nH]c(=O)n3C3CC3)cc(=O)oc2c1C	none
CN(C)N1C(=O)CC(c2ccc(Cl)cc2Cl)C2=C1CC(C)(C)CC2=O (stereo not given)	none
COc1ccc(CN2CC3(Cc4ccccc4NC3=O)C2)cc1	none
O=C(C1CC1)N1c2nc(-c3ccco3)nn2C2(CCCCC2)[C@@H]2CCCC[C@@H]21	none
CCNS(=O)(=O)O	none
COc1cccc(-c2cc3c(=O)n(CCNC(=O)c4ccccn4)ccn3n2)c1	KDM5B inh 32µM
COc1ccccc1-c1cc2c(ccn2C)c(C(=O)NCc2cccnc2)n1	none
C=CCn1cc2c3c(cccc31)[C@H](CC(C)C)N[C@H](C(=O)NCCN(C)C)C2	KDM5B inh 31.6µM
CCc1ccc(N2CC(c3noc(-c4ccc5c(c4)OCO5)n3)CC2=O)cc1 (stereo not given)	KDM5B inh 32µM
COc1ccc(OC)c(-c2cc(-c3ccccc3)nc3c(C)noc23)c1	KDM5B inh 35µM
Cc1c(Cc2ccccc2)c(=O)oc2c(C)c(OCC(=O)NC(C)C)ccc12	none
CN1CCOc2c(C(=O)NCC[S+](C)(=O)[O-])cc(-c3ccccc3F)cc21	KDM5B inh 35µM
O=C(OCC(=O)N1c2ccccc2Sc2ccccc21)c1ccc2c(c1)OCCO2	none
Cn1nc(C(=O)Nc2ccc3c(c2)OCCO3)c2ccccc2c1=O	none
COc1cccc(C(=O)N2CC(Oc3cccc(-c4nc(-c5ccccc5)no4)c3)C2)c1	none
COc1ccc(Cl)cc1-c1ccc2c(c1)C(=O)N1CC[C@H](NC(=O)c3cccs3)[C@H]1C(=O)N2	KDM5B inh 25µM
Cc1cc(-c2cc3c(cn2)N(C)CCN(C)C3)ccn1	KDM5B inh 32µM
Cn1ncc2c(C(=O)N3CCOCC3)cc(-c3cccnc3)nc21	none
COc1cccc(C2=NN3C(C2)c2cccc(OC)c2OC32CCN(S(C)(=O)=O)CC2)c1 (stereo not given)	none
COc1ccc2cc(CNC(=O)c3cc4ccc(OC)cc4nc3C)ccc2c1	none
COc1cc(Cl)c(C)cc1NC(=O)Cn1ccn2nc(-c3ccc(F)cc3)c(CO)c2c1=O	none
Cc1nc2ncccn2c1C(=O)N1C[C@H]2C(=O)NC[C@@]2(C(=O)O)C1	KDM5B inh 28µM
CC(=O)Nc1cccc(-c2cnc3n[nH]c(-c4ccccc4C)c3n2)c1	KDM5B inh 40µM
Cc1cn2nc(C(=O)Nc3cccc(F)c3C)cc2c(N2CCCC2)n1	KDM5B inh 25µM
CC(C)c1ccc(CC(=O)N2CCCc3ncc(C(=O)NCCc4cnc[nH]4)cc32)cc1	none
COc1ccc(CCC(C)(O)c2cc(-c3ccc(OC)cc3)no2)cc1 (stereo not given)	none
Cc1nn(C)c(C)c1CCC(=O)N1CCC(Cc2noc(-c3ccc(F)cc3)n2)C1 (stereo not given)	none
O=C(Nc1oc2ccccc2c(=O)c1-c1ccc2c(c1)OCO2)C1CCCCC1	none
O=C(C1CCCC1)N1CCC2(CC1)N(Cc1cccc(F)c1)C(=O)CS2=O (stereo not given)	none
C#CCN1CCC(C(=O)NCCN2CCC(C)CC2)CC1	none
C=CCOc1nc2c(c(=O)n(Cc3ccccc3)c(=O)n2C)n1C	none
COc1ccccc1C(=O)NC1CCC(C)CC1 (stereo not given)	none
O=C(Cc1c[nH]c2ncc(-c3ccccc3)cc12)NCCc1ccccc1	none
COc1ccccc1CCC(=O)N[C@@H]1CN(c2ncccn2)C[C@H]1CN(C)C	KDM5B inh 32µM
O=c1[nH]c(CSc2nnc(N3CCCCC3)n2-c2ccccc2)nc2cc(Cl)ccc12	none
CS(=O)(=O)N1CCN(C(=O)CNc2cc(Cl)ccc2F)CC1	none
Cc1noc(C)c1-c1cc2c(c(-c3cccc(S(C)(=O)=O)c3)c1)C(=O)N(C)C2	none
Cn1c(=O)c2c(-c3ccccc3)n3c(c2n(C)c1=O)C(c1coc2ccccc2c1=O)OCC3(C)C (stereo not given)	none
O=C(CCCc1c[nH]c2ccccc12)Nc1ccc(Br)cc1	none
COc1ccc(NC(=O)CSc2ccc3nnc(CCNC(=O)c4ccccc4)n3n2)cc1	none
COc1ccc(NC(=O)N2CCCC3(C2)Nc2cccnc2NC3=NC2CCCC2)c(C)c1 (stereo not given)	KDM5B inh 25µM
Cc1ccc(CN2CCCC(C(=O)N3CCN(c4ccccn4)CC3)CCNC(=O)CC2)s1 (stereo not given)	KDM5B inh 28µM
CCCCOCCCNC(=O)CCC(=O)NCCC1=CCCCC1	none
